Source: PubChem BioAssay AID778 (Sanford-Burnham Center for Chemical Genomics, 2007)
Out of some 96,000 compounds screened, about 20,000 (21%) were called active.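 How the source made its calls: active means CYP2C19 inhibition above a set limit at 5 µM in the primary screen (cut at about 50% in these data); inactive means the rest.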 A selection follows.

Target: Cytochrome P450 2C19 (Homo sapiens) (UniProt P33261)
Test: blockers of cytochrome P450 2C19 activity – biochemical, luminescence, ADME assay, primary screen (AID 778);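 further: plate controls were negative control wells for no effect and 2.5 mM tranylcypromine positive control for full effect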
Details: CYP2C19 Supersomes, luciferin-H EGE luminescence, 30 min; at 5 µM; active compounds read high

Sequence of Cytochrome P450 2C19 (Homo sapiens) (P33261 whole entry, looked up): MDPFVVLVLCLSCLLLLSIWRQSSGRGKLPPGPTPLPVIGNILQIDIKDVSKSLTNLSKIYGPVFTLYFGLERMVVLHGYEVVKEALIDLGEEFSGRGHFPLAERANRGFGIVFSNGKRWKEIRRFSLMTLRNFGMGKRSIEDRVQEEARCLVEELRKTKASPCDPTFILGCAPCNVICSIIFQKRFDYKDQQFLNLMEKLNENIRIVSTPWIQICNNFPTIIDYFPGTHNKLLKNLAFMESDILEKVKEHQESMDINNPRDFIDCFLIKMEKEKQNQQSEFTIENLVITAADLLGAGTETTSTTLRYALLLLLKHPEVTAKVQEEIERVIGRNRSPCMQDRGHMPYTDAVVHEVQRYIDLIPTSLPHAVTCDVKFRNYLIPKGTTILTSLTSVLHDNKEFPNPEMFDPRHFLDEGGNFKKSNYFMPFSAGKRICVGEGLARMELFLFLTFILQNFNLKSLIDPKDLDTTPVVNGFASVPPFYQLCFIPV

inhibition, inactive:
Cc1cc(C)cc(NC(=O)c2cccc(NC(=O)C3C4CC5OC(=O)C3C5C4)c2)c1 (stereo not drawn) 3%, Nc1c(-c2cccc(Cl)c2)cnn1-c1cccc([N+](=O)[O-])c1 24%, CCC1(C)N(O)C(C)(C)C(c2ccc(OC)cc2)=[N+]1[O-] (stereo not drawn) -7.3%, Cc1ccc(S(=O)(=O)N2CCN(S(=O)(=O)N3CCOCC3)CC2)cc1 7.3%, CC(NC(=O)C1CCC(CNc2c(N3CCOCC3)c(=O)c2=O)CC1)c1ccccc1 (stereo not drawn) -2.1%, COc1ccc(OC)c2[nH]c(=O)c(CCNC(=O)C(C)(C)C)cc12 13.1%, CCCOC(=O)C1=C(C)NC2=C(C(=O)C(C(=O)OC)C(C)C2)C1c1ccc(N(C)C)cc1 (stereo not drawn) 3.6%, CC(CO)N1CCS(=O)(=O)CC1 (stereo not drawn) -1.3%, CC(=C1C(=O)c2ccccc2C1=O)N1CCN(c2ccccn2)CC1 13.1%, C=CCn1c(N)cc(=O)nc1SCC(=O)Nc1cccc2ccccc12 1%, CCOc1ccc(S(=O)(=O)Nc2nc3cc(OC)ccc3s2)cc1 16.3%, COc1ccc(CCNC(=O)c2ccc3c(c2)NC(=O)C(N2CCOCC2)S3)cc1OC (stereo not drawn) 43.7%, CC(C)c1cc(C(=O)O)n[nH]1 -11.8%, C=CCNC(=S)NNc1ncnc2sc3c(c12)CC(C)(C)OC3 17.9%, COc1ccc2oc(=O)c(C(=O)O)cc2c1 -14.5%, Brc1cccc(-c2nnc3n2CCC3)c1 -4.8%, CC(=O)C1=C(O)C(=O)N(c2ccc(S(N)(=O)=O)cc2)C1c1ccccc1F (stereo not drawn) -8%, Cc1cccc(NC(=O)c2ccc3ccccc3n2)n1 22.7%, Cc1ccc(NC(=O)C2CCCN(S(=O)(=O)c3c(C)noc3C)C2)c(C)c1 (stereo not drawn) 11.2%, CCN(CC(=O)Nc1ccccc1OC)C(=O)Cn1cnc2ccccc2c1=O 1.7%, CC(C)C(=O)Nc1ccc2c(c1)oc1ccccc12 13.2%, Cc1nc(C)c(C(=O)N(c2ccc(C)c(C)c2)C(C(=O)NCc2ccco2)c2ccccc2)s1 (stereo not drawn) 7.8%, Cc1cccc(NC(=O)Cn2cc(C(=O)c3ccco3)c3ccccc32)c1 -13.3%, OCCN1CCOCCOCCN(CCO)CCN(CCO)CC1 16.6%, O=S(=O)(c1ccc(F)cc1)n1ccc(-c2cnc(-c3ccccc3)s2)n1 13.6%, CCN1CCN(Cc2c(O)ccc3c(=O)c(-c4ccc(OC)c(OC)c4)c(C(F)(F)F)oc23)CC1 12%, C=CCNc1nc(C)nc(OC)n1 -16.5%, c1ccc(-c2cn3c(n2)CCc2ccc4cccnc4c2-3)cc1 15.9%, Cc1ccc(C(=O)N(CN2CCCC2=O)c2ccc(F)cc2)cc1 -14.3%, C=CCn1c(SCC(=O)c2c(N)n(C)c(=O)n(C)c2=O)nc2sc(CC)cc2c1=O 1.3%, COc1ccc(CCN(C(=O)COc2ccccc2)c2nc(-c3ccccc3)cs2)cc1OC 35.3%, CCOc1ccc(Cn2nnc(C(=O)NCc3ccccc3)c2N)cc1 -7%, Cc1ccc(-c2nc(CS(=O)CC(=O)N3CCN(c4ncccn4)CC3)c(C)o2)cc1 (stereo not drawn) 24.1%, COCCOCCn1cnc2ccccc21 -2.7%, CC(=O)N(CN1C(=O)C2CC=CCC2C1=O)c1cccc(Cl)c1 (stereo not drawn) 46.5%, CCOc1ccc(Cn2c(SCCCCC#N)nc3c2c(=O)n(C)c(=O)n3C)cc1OCC 20.4%, Cc1cc(C(=O)COC(=O)c2cccs2)c(C)n1-c1c(C)n(C)n(-c2ccccc2)c1=O -0.8%, CCOC(=O)CSC1=C(C#N)C(c2sccc2C)CC(=O)N1 (stereo not drawn) 22.9%, CCC(=O)c1ccc(OCC(O)CN2CCN(c3cccc(C(F)(F)F)c3)CC2)cc1 (stereo not drawn) 25.5%, Cc1cc(C)cc(OCC(=O)Nc2nc3ccc([N+](=O)[O-])cc3s2)c1 19.6%, CCOC(=O)CSc1nc2c(c(=O)n(Cc3ccccc3Cl)c(=O)n2C)n1C -6%, Cc1cccc(Nc2ccccc2C(=O)NCc2ccco2)c1C 22.7%, Cn1cc([N+](=O)[O-])c(C(=O)Nc2ccc3c(c2)OCCO3)n1 43.6%, CCC(C)(C)n1nnnc1CN1CCN(c2nc3ccc(C)cc3cc2C#N)CC1 0.3%, Nc1nc(C23CC4CC(CC(C4)C2)C3)cs1 40.8%, COc1ccc(C(=O)Nc2ncc3c(n2)-c2ccccc2CC3)cc1 5.2%, CCOC(=O)Cn1c(CN(Cc2ccccc2)Cc2ccccc2)nc2c1c(=O)[nH]c(=O)n2C 16.4%, CCOc1ccc(-c2nc(C)sc2CC(=O)O)cc1 12.3%, FC(F)(F)c1cccc(-c2cc3ccccc3nc2N2CCCC2)c1 16.1%, CCOC(=O)N1CCN(C(=O)c2cnc3n(c2=O)CCS3)CC1 -15.9%, O=S(=O)(CCc1nc2ccccc2o1)c1ccc(Cl)cc1 30.1%, O=C(O)CCN1C(=O)CC2(CCCCC2)C1=O -6.7%, Cc1ccc(S(=O)(=O)N2CCCC2CO)cc1 (stereo not drawn) 18.4%, CC(C)(C)N1CC(c2nc3ccccc3n2Cc2ccc(F)cc2)CC1=O (stereo not drawn) 12.1%, CCc1nnc(NC(=O)CSc2nc3c(c(=O)n2-c2ccccc2OC)SCC3)s1 11.4%, Cc1ccc(C2CC(c3cccc(Br)c3)n3nc(N)nc3N2)cc1 (stereo not drawn) 21.7%, CCOc1cccc(C(=O)Nc2cnn(Cc3ccccc3)c2)c1 8.6%, O=C(NCCc1ccccc1)/C(=C\c1ccc([N+](=O)[O-])cc1)NC(=O)c1ccccc1 -1.2%, Cc1ccc(Oc2ccc3c(c2)C(=O)N(c2cccc4cccnc24)C3=O)cc1 -1.5%, COCc1nnc(NC(=O)CS(=O)(=O)Cc2ccccc2)s1 1.9%, c1ccc(-c2cn3cccnc3n2)cc1 1.9%, COc1ccc(NS(=O)(=O)c2ccc(NC(C)=O)cc2)cc1OC 43.3%, O=C(C(NS(=O)(=O)c1cccc2nsnc12)c1ccccc1)N1CCN(c2ccccn2)CC1 (stereo not drawn) 35.6%, Fc1ccc(-c2nnc(CSc3nnc(-c4ccc5c(c4)OCO5)o3)o2)cc1 -7.5%, CC(C)=CC(=O)Nc1nnc(-c2ccc(F)cc2)s1 4.7%, CCC(C)n1[nH]c(=O)cc1N (stereo not drawn) 6.5%, O=C(CS(=O)(=O)Cc1ccccc1)NCC1CCCO1 (stereo not drawn) -6.7%, CC(=O)Nc1cccc(-c2csc(Nc3cccc(C)n3)n2)c1 5.7%, CCOCCCNS(=O)(=O)Cc1ccccc1 42.5%, CCOC(=O)CSc1nccc(N(C)C)c1C#N 25.5%, Cc1cc(C)c2c3c(sc2n1)C(c1ccccc1)C(C#N)=C(N)O3 (stereo not drawn) -7.9%, CC(C)N1C(=O)C2C(C(=O)NC3CCCCC3)C3C=CC2(O3)C1C(=O)NC1CCCC1 (stereo not drawn) 6.6%, O=C1CCN(C(=O)Nc2ccccc2)N1 -3.2%, CCCn1nc2cc(C(=O)NCc3ccccc3)ccc2c1OCC 2.2%, CC(C)(C)NC(=O)COc1ccc(CNc2ccc3[nH]c(=O)[nH]c3c2)cc1 11.8%, COC(=O)CN1C(=O)C(O)=C(C(C)=O)C1c1ccc([N+](=O)[O-])cc1 (stereo not drawn) -14.6%

inhibition, active:
CCOc1ccccc1NC(=O)CCN1CCN(S(=O)(=O)c2ccc(OC)cc2)CC1 68.5%, COc1ccccc1-c1cc(C(=O)N2CCCCC2)no1 52.8%, COc1cc(C(=O)N2CCN(C/C=C/c3ccccc3)CC2)cc(OC)c1C 68.8%, COc1ccc(S(=O)(=O)Nc2ccc(F)cc2)c(C)c1C 94.9%, COC(=O)C1=C(C)N(C)C(C)=C(C(=O)OC)C1c1cccc(Br)c1 79.2%, Cn1cc(S(=O)(=O)N2CCC(Cc3ccccc3)CC2)c(=O)n(C)c1=O 69.7%, COc1ccc(N2CCN(C(c3cc4ccc(C)cc4[nH]c3=O)c3nnnn3C3CCCC3)CC2)cc1 (stereo not drawn) 54.4%, CCC(c1nnnn1Cc1ccco1)N(Cc1cc2cc(OC)ccc2[nH]c1=O)C1CCCCC1 (stereo not drawn) 53.6%, C=CCN1C(=O)C(O)(CC(=O)c2ccc(Cl)cc2)c2ccccc21 (stereo not drawn) 89.1%, COc1ccccc1-c1nnc(SCC(=O)Nc2ccccc2)o1 69.7%, O=C(CCSCCc1ccccn1)Nc1nccs1 82.6%, O=C(CN1CCN(S(=O)(=O)c2ccc3ccccc3c2)CC1)NC(=O)NC1CCCCC1 73.3%, O=C(c1cccc(C(=O)N2CCN(c3ccc(F)cc3)CC2)c1)N1CCN(c2ccc(F)cc2)CC1 81.8%, Cc1cc(NC(=O)CCC(=O)N(c2cccc(F)c2)C(C(=O)NC2CCCC2)c2ccncc2)no1 (stereo not drawn) 76.4%, CC1=CC(C)(C)N(C(=O)CSc2nccn2C)c2cc(C)ccc21 82.8%, CCCC(=O)N(CCc1ccccc1)Cc1nc2ccccc2c(=O)[nH]1 53.5%, COc1ccc(O)c(C(=O)c2cnc3onc(C(C)C)c3c2)c1 100%, Cc1cc(N2CCN(S(=O)(=O)c3ccc(C)c(C)c3)CC2)c2ccccc2n1 95.8%, C=CCN(C(=O)Cn1ncc2c1-c1cc(C)ccc1OC2)c1ccccc1 63.4%, COc1ccc(OC)c(C(=O)c2coc3ccc(OC)cc23)c1 89.7%, COC(=O)c1ccc(CSc2nc3ccccc3c(=O)n2-c2cccc(OC)c2)o1 98.4%, COc1ccc(N(CC(=O)N/N=C/c2cccs2)S(=O)(=O)c2ccc(OC)c(OC)c2)cc1 99.3%
